# Compound activity deposited in PubChem BioAssay by The Scripps Research Institute Molecular Screening Center.
# TEAD-YAP inh – TEAD-YAP interaction inhibition; HEK-TIYL cells, TEAD-Gal4/YAP UAS-luciferase luminescence; inhibition, % at 9.12 µM; hit rate 1.4% among 640,000; in the data active means inhibition above about 32%;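 further: 0% = median of test compound wells and 100% = reference inhibitor wells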
# GPR151 ag – activates the human receptor GPR151. Q8TDV0. AID 1508602. PathHunter beta-arrestin GPR151 cells, luminescence. hit rate 1% among 650,000. activation, % at 11.2 µM; in the data active means activation above about 4.9%;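 further: 0% = median of compound wells and 100% = cells with positive control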
# FBW7 activator – activators of human E3 ligase FBW7; hit rate 0.13% among 650,000; AlphaScreen FBW7–phospho-cyclin E peptide binding, activator screen; Q969H0; normalized activity (activation), % at 26.1 µM; in the data active means normalized activity above about 1.9%;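 further: purified mutant Fbw7 with reduced substrate affinity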
# Target sequence (Q969H0 whole entry, looked up): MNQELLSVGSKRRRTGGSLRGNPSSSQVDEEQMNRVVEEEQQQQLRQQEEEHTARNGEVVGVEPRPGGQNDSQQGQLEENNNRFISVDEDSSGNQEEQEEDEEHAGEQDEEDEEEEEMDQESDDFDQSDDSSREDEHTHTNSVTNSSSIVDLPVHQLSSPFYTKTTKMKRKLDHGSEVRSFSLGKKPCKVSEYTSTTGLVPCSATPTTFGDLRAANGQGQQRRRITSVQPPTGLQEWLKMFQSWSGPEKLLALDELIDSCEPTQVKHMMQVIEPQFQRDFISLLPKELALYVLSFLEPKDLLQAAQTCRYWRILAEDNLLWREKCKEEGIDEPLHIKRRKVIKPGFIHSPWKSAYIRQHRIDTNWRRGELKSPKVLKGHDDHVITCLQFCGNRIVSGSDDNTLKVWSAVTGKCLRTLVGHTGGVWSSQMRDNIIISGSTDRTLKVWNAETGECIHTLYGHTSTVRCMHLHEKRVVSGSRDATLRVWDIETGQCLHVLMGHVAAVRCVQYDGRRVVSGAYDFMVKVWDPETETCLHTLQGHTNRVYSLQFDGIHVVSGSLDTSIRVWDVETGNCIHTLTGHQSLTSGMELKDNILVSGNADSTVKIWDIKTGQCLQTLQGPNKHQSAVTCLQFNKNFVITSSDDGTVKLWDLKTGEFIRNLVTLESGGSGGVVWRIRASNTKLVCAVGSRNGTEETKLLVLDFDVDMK
# MITF primary – human MITF inhibition, primary screen | AlphaScreen MITF homodimerization, bead proximity signal | O75030 | hit rate 0.91% among 650,000 | inhibition, % at 2.6 µM; in the data active means inhibition above about 50%;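 further: 0% = vehicle wells with protein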
# The depositor's hits bear a star; . = not tested or not shown; ! = not active in a repeat. This is a sample that favours compounds with a hit; in the whole collection about 3.4% have one here.
SMILES,TEAD-YAP inh,GPR151 ag,FBW7 activator,MITF primary
Nc1cc(S(=O)(=O)O)c(O)c2c1C(=O)c1c(O)c(S(=O)(=O)O)cc(N)c1C2=O,17,-3,-1,61*
O=C(NCCc1ccccc1)c1ccc(CNC(=O)c2ccc3c(c2)OCO3)cc1,-7,1,0,2
CC(=O)c1cn(CC(=O)NCCOc2ccc(Cl)cc2)c2ccccc12,40*,0,0,-13
Cc1ccc(C(=O)N2CCc3[nH]c4ccccc4c3C2)cc1,-5,-2,0,43
O=C(c1ccc(Oc2ccccc2)cc1)c1coc2ccc(O)cc12,55*,-4,0,-4
CN(C)CCNC(=O)c1cccn2c(=O)c3cc4ccccc4cc3nc12,71*,0,0,2
CCN1C(=O)N[C@H](c2ccc(Br)cc2)C(C(=O)OC)=C1C,.,0,0,19
O=C(c1cccnc1)N1C2C=CC(C2)C1(C(F)(F)F)C(F)(F)F (stereo unspecified),5,-2,0,33
Cc1cccc(NC(=O)CSc2nc(C)cc(C(F)(F)F)c2C#N)n1,88*,-2,1,14
CCOC(=O)c1c(C)[nH]c(C2=NNC(=NC3CC3)SC2)c1C,78*,0,0,5
Cn1c(C(=O)O)c(CC(=O)NCC2COc3ccccc3O2)c2ccccc21 (stereo unspecified),-6,2,0,17
COc1ccccc1C1=NN(c2nc(-c3ccccc3)c3cc(Br)ccc3n2)C(c2ccc(Br)cc2)C1 (stereo unspecified),-1,0,0,-14
Cc1ccc(C(=O)O)cc1NS(=O)(=O)c1ccc2c(c1)OCCO2,7,0,0,-1
Cc1ccc2nc(SCC(=O)N3CC(=O)Nc4ccccc43)c(C#N)cc2c1,49*,0,0,17
Cc1cc(OCC(=O)Nc2ccccn2)ccc1Cl,64*,3,0,-4
CCn1c(C(O)c2cc(OC)c(OC)c(OC)c2)nc2ccccc21 (stereo unspecified),9,0,2.3*,16
CCCN1C(=O)C(=O)c2cc(Br)ccc21,63*,0,0,-13
COc1cc(C(=O)NCCOc2cc(C)cc(C)c2)cc(OC)c1OC,52*,-1,1,13
CCOCCCNC(=O)CCCOc1ccc(Cl)cc1Cl,0,0,0,-5
O=C(Cn1cc2c(n1)CCCC2)N1CCCCC1,-8,0,0,4
CC(C)N1CCc2c(sc(NC(=O)c3cc4ccccc4oc3=O)c2C(N)=O)C1,62*,0,0,10
O=C(CSc1nc(-c2ccccc2)cc(C(F)(F)F)n1)N1CCOCC1,-3,1,0,3
CCn1c(SCC(=O)NC(=O)Nc2ccc3c(c2)OCCO3)nnc1-c1cccs1,-4,0,0,-1
O=C(Oc1ccc([N+](=O)[O-])c2cccnc12)c1ccccc1,57*,0,-1,82*
Cc1ccc(C2=CC(c3ccc(F)c(Br)c3)n3c(nc4ccccc43)N2)cc1 (stereo unspecified),52*,-7,0,0
SMILES,TEAD-YAP inh,GPR151 ag,FBW7 activator,MITF primary
Cc1ccnc(NC(c2ccccn2)c2ccc3cccnc3c2O)c1 (stereo unspecified),71*,-1,-1,70*
COc1ccc(C(=O)NCc2n[nH]c(=S)n2C)cc1,2,0,0,2
O=C1NC(=S)S/C1=C\c1ccc2c(c1)OCO2,-2,0,0,10
CCOc1ccccc1Nc1nnc(SCc2nc3ccccc3c(=O)[nH]2)s1,-9,-1,0,4
COc1ccc(Oc2ncnc3c2cnn3-c2ccccc2)cc1,-11,1,0,10
Cc1ccc(NC(=O)c2c(C)oc(-n3cccc3)c2C#N)cc1,-7,1,0,-9
Cc1cc(=O)[nH]c(N/N=C/c2c(O)ccc3ccccc23)n1,89*,-1,-1,62*
Cc1ccccc1-c1ccc(N2CCN(C(=O)C3CCN(S(C)(=O)=O)CC3)CC2)nn1,-18,1,0,-10
Cc1nc2nc(CN)nn2c(C)c1CCC(=O)NCc1ccccc1,10,-1,0,13
O=C(O)c1ccc2c(c1)C1C=CCC1C(c1ccccc1F)N2 (stereo unspecified),4,0,0,56*
CNC(=O)/C(=C/c1ccc([N+](=O)[O-])cc1)NC(=O)c1ccc(C)cc1,0,-1,0,-8
O=C(COc1ccc(Cl)cc1)NCCSc1ccccn1,-13,1,2.6*,0
COc1ccc(C)cc1NC(=O)c1sc2ncn(CC(=O)Nc3ccc(C)c(Cl)c3)c(=O)c2c1C,10,4,0,15
Cc1ccc(C(=O)n2c(N)nc3ccccc32)cc1,91*,-8,0,-5
COC(=O)c1c(-c2ccc(C)c(C)c2)csc1NC(=O)/C=C/C(=O)O,33*,1,0,-11
N#CC1=C(N)Oc2cc3ccccc3cc2C1c1cccs1 (stereo unspecified),44*,-1,0,30
COCCn1c(C)cc(C(=O)CSc2ccc(Cl)cc2)c1C,88*,-3,0,-9
Nc1c(-c2ccccc2)cnc2c(-c3ccc(Cl)cc3)cnn12,-22,-2,1,6
c1ccc(-c2cnc(-c3ccncc3)nn2)cc1,29,-7,0,-14
NC(=O)c1ccccc1Nc1cc(NC(=O)Cc2ccc(F)cc2)ncc1F,15,-1,0,15
CSc1ccc(C2Nc3ccc(C(=O)c4ccccc4)cc3NC3=C2C(=O)CCC3)cc1 (stereo unspecified),43*,0,0,-12
COc1ccc(OC)c(C(=O)c2oc3ccc(Br)cc3c2N)c1,49*,-1,0,12
Cc1ccc(NS(=O)(=O)c2cc(Br)cc3c2N(C(=O)C2CC2)CC3)cc1,40*,1,0,2
Cc1cc(NC(=O)Cc2ccc(-c3ccccc3)cc2)ccc1N1CCCC1=O,11,2,0,8
Cc1ccn2cc(-c3ccccc3)nc2c1,77*,-8,1,0
SMILES,TEAD-YAP inh,GPR151 ag,FBW7 activator,MITF primary
COc1cc2c(cc1OC)[C@@H]1C(=O)c3ccc4c(c3O[C@@H]1CO2)C=CC(C)(C)O4,69*,2,0,-4
COc1ccc(OC)c(N/C=C/C(=O)c2ccccc2)c1,95*,-9,0,10
CCOC(=O)CNS(=O)(=O)c1cc(-c2nnc(Nc3ccc(Cl)c(Cl)c3)c3ccccc23)ccc1C,1,0,2.2*,6
COc1ccc(C(NC(C)=O)c2c(OC(C)=O)ccc3ccccc23)cc1 (stereo unspecified),62*,0,1,15
COc1ccc(-c2cc(=O)c3cc(O)ccc3o2)cc1OC,-13,-1,0,-1
Cc1nc(C)n(-c2ccc(Nc3nccc(N(CCO)Cc4ccccc4)n3)cc2)n1,51*,1,0,-6
COc1ccc(CCCC(=O)N/N=C/c2cccc(OC)c2O)cc1C,42*,0,0,-7
CC(C)C(=O)NC(c1cccc([N+](=O)[O-])c1)c1ccc2cccnc2c1O (stereo unspecified),73*,1,-2,54*
O=C1OC(Nc2ccc(F)c(Cl)c2)c2ccccc21 (stereo unspecified),8,-1,0,5
COc1cc(NS(=O)(=O)c2ccc(OC)c(OC)c2)c(OC)cc1Cl,48*,2,0,9
Nc1cc(SC(F)(F)F)cc2c1OCC(=O)N2,1,0,0,10
O=[N+]([O-])c1ccc(C(Nc2ccccn2)c2ccc3cccnc3c2O)cc1 (stereo unspecified),72*,0,-1,15
